Out of some 39,000 compounds screened, about 1,500 (3.8%) were called active. The full list was thinned out, with actives kept by preference.

The test concerns HSkMC (human skeletal muscle cells). The experiment in a line: cytotoxicity call (relative viability < 0.9). The note with it: 10 µM.
In the case of `OC[C@H]1O[C@H](Nc2ccccc2)C[C@@H]1O`, the cytotoxicity call is “inactive”.

For `C[C@H](CO)N1C[C@H](C)[C@H](CN(C)Cc2ccc(C(F)(F)F)cc2)Oc2ccc(NS(C)(=O)=O)cc2CC1=O`, the cytotoxicity call is “inactive”.

As for `COc1ccc(CN(C)C[C@H]2OCCCC[C@H](C)Oc3ccc(NS(=O)(=O)c4ccc(OC)cc4)cc3C(=O)N([C@@H](C)CO)C[C@@H]2C)cc1`, the cytotoxicity call was “inactive”.

On to `COc1ccc(C#Cc2ccc3c(c2)[C@]2(C(=O)N3)[C@H](C(=O)N3CCc4cc(OC)c(OC)cc4C3)[C@H]3C(=O)O[C@H](c4ccccc4)[C@H](c4ccccc4)N3[C@@H]2c2ccc(O)cc2)cc1`, for which the cytotoxicity call was “inactive”.

`COc1ccc(S(=O)(=O)Nc2ccc3c(c2)C(=O)N([C@H](C)CO)C[C@@H](C)[C@H](CN(C)Cc2ccc(Cl)c(Cl)c2)OCCCC[C@H](C)O3)cc1`: the cytotoxicity call is “active”.

Regarding `C[C@H]1CN([C@@H](C)CO)C(=O)Cc2cc(NC(=O)Nc3ccc(F)cc3)ccc2O[C@@H]1CN(C)Cc1ccc(Oc2ccccc2)cc1`, the cytotoxicity call was “inactive”.

Take `C[C@H](CO)N1C[C@H](C)[C@H](CN(C)C(=O)Nc2ccc(C(F)(F)F)cc2)Oc2ccc(NC(=O)Nc3ccccc3)cc2C1=O`: the cytotoxicity call was “active”.

As for `C[C@@H]1CN([C@@H](C)CO)C(=O)c2cc(NC(=O)Nc3ccc4c(c3)OCO4)ccc2O[C@H]1CN(C)Cc1ccc(Oc2ccccc2)cc1`, the cytotoxicity call was “inactive”.

Consider `COc1cc2c(cc1O)CCN[C@]21CS[C@@H]2c3c(OC(C)=O)c(C)c4c(c3[C@H](COC1=O)N1[C@@H]2[C@H]2c3c(cc(C)c(OC)c3O)C[C@@H]([C@@H]1O)N2C)OCO4`, for which the cytotoxicity call is “active”.

As for `C[C@@H]1CN([C@@H](C)CO)C(=O)c2cccc(NC(=O)Nc3ccc4c(c3)OCO4)c2O[C@@H]1CN(C)Cc1ccc(Cl)c(Cl)c1`, the cytotoxicity call was “inactive”.

With `C[C@@H]1CCCCO[C@H](CN(C)C(=O)C2CCCCC2)[C@H](C)CN([C@H](C)CO)C(=O)c2cc(NC(=O)Cc3ccccc3)ccc2O1`, the cytotoxicity call is “inactive”.

In the case of `C[C@H]1CN([C@@H](C)CO)C(=O)Cc2cc(NC(=O)Nc3ccc(C(F)(F)F)cc3)ccc2O[C@@H]1CN(C)CC1CCCCC1`, the cytotoxicity call was “active”.

Regarding `COc1ccc(CN(C)C[C@H]2Oc3ccc(NC(=O)Nc4ccc(C(F)(F)F)cc4)cc3CC(=O)N([C@@H](C)CO)C[C@H]2C)cc1`, the cytotoxicity call was “active”.

As for `COc1ccc(S(=O)(=O)N(C)C[C@H]2OCCCC[C@H](C)Oc3ccc(NS(=O)(=O)c4cn(C)cn4)cc3C(=O)N([C@@H](C)CO)C[C@H]2C)cc1`, the cytotoxicity call was “active”.

Consider `O=C(C[C@H]1C[C@@H]2c3cc(NC(=O)NC4CCCC4)ccc3O[C@@H]2[C@@H](CO)O1)NCc1ccc(-c2ccccc2)cc1`, for which the cytotoxicity call is “active”.

Consider `CCCCCN1CC=C[C@]23O[C@@H]4/C=C/CCC(=O)N(C)[C@H](C)[C@@H](c5ccccc5)OC(=O)[C@@H]4[C@H]2C(=O)N(c2ccccc2Cl)[C@@H]3C1=O`, for which the cytotoxicity call was “inactive”.

Regarding `COc1ccc(NC(=O)N(C)C[C@H]2OCCCC[C@H](C)Oc3ccc(NS(=O)(=O)c4ccc(C)cc4)cc3C(=O)N([C@@H](C)CO)C[C@H]2C)cc1`, the cytotoxicity call was “inactive”.

As for `C[C@@H]1CN([C@@H](C)CO)C(=O)c2cccc(NC(=O)NC3CCCCC3)c2O[C@H]1CN(C)Cc1ccc(C(F)(F)F)cc1`, the cytotoxicity call is “inactive”.

As to `C=CC[C@@H](CC(=O)N[C@@H](CO)Cc1ccccc1)C(=O)NC[C@@H](OC(=O)[C@@H](CC=C)Cc1ccc(F)cc1)c1ccccc1`, the cytotoxicity call was “inactive”.

With `C[C@H]1CN([C@@H](C)CO)C(=O)c2c(c3ccccc3n2C)-c2ccccc2CO[C@@H]1CN(C)Cc1ccc(C(F)(F)F)cc1`, the cytotoxicity call was “inactive”.

For `C=CC[C@@H](CC(=O)N[C@H](CO)Cc1ccccc1)C(=O)N[C@H](COC(=O)[C@@H](CC=C)Cc1ccc(F)cc1)Cc1c[nH]c2ccccc12`, the cytotoxicity call was “inactive”.

Regarding `C[C@@H]1CN([C@H](C)CO)C(=O)c2cc(NC(=O)Nc3ccc(C(F)(F)F)cc3)ccc2O[C@@H](C)CCCCO[C@@H]1CN(C)S(=O)(=O)c1cn(C)cn1`, the cytotoxicity call is “inactive”.

On to `O=C(CCCCCCC(=O)Nc1ccc([C@H]2C[C@H](c3ccccc3)O[C@H](c3ccncc3)O2)cc1)NO`, for which the cytotoxicity call is “inactive”.

As to `Cc1ccc(S(=O)(=O)N(C)C[C@@H]2Oc3cc(Br)ccc3S(=O)(=O)N([C@@H](C)CO)C[C@@H]2C)cc1`, the cytotoxicity call is “inactive”.

Turning to `COc1ccccc1C#Cc1ccc2c(c1)O[C@H](CN(C)Cc1cccnc1)[C@@H](C)CN([C@@H](C)CO)S2(=O)=O`, the cytotoxicity call is “active”.

As to `CCc1nc2ccc(C(=O)NC3CCN(Cc4ccccc4)CC3)cn2c1N(C)CCN1CCOCC1`, the cytotoxicity call is “inactive”.

On to `CO[C@H](CN(C)S(=O)(=O)c1cccc(Cl)c1)[C@H](C)CN([C@H](C)CO)S(=O)(=O)c1ccc(Cl)cc1`, for which the cytotoxicity call was “inactive”.

Turning to `C[C@H]1CN([C@@H](C)CO)C(=O)c2cccc(NS(=O)(=O)c3cccs3)c2O[C@H]1CN(C)S(=O)(=O)c1cccs1`, the cytotoxicity call is “inactive”.

With `CS(=O)(=O)N1CCN(Cc2cc3nc(-c4cccc5n[nH]cc45)nc(N4CCOCC4)c3s2)CC1`, the cytotoxicity call is “active”.

As to `C[C@H]1CN([C@@H](C)CO)C(=O)Cc2cc(NC(=O)CCCCCC(=O)Nc3ccccc3N)ccc2O[C@@H]1CN(C)Cc1ccc(Cl)c(Cl)c1`, the cytotoxicity call was “inactive”.

Take `CC(C)Oc1cccc(CC(=O)N2CCC[C@](CC[N+]34CCC(c5ccccc5)(CC3)CC4)(c3ccc(Cl)c(Cl)c3)C2)c1`: the cytotoxicity call was “inactive”.

For the molecule `CC(C)NC(=O)N(C)C[C@H]1Oc2c(NS(=O)(=O)c3ccc(Cl)cc3)cccc2C(=O)N([C@@H](C)CO)C[C@H]1C`, the cytotoxicity call was “inactive”.

For `COCC(=O)N1C[C@@H](C)[C@H](OC)CN(C)C(=O)c2ccc(NC(=O)c3ccc(OC)cc3)cc2OC[C@H]1C`, the cytotoxicity call was “inactive”.

For the molecule `Cc1ccc(S(=O)(=O)N[C@H]2CC[C@@H](CC(=O)N3CCC(Cc4ccccc4)CC3)O[C@@H]2CO)cc1`, the cytotoxicity call is “inactive”.

In the case of `C[C@H]1CN([C@@H](C)CO)C(=O)Cc2cc(NC(=O)CCCN(C)C)ccc2O[C@@H]1CN(C)C(=O)Nc1ccc2c(c1)OCO2`, the cytotoxicity call was “inactive”.

In the case of `C[C@@H]1CN([C@H](C)CO)C(=O)c2cc(NC(=O)C3CC3)ccc2O[C@H]1CN(C)S(=O)(=O)c1cccs1`, the cytotoxicity call is “inactive”.

Consider `C[C@H]1CN([C@@H](C)CO)C(=O)c2cccc(NC(=O)Nc3ccc4c(c3)OCO4)c2O[C@H]1CN(C)Cc1ccc(C(F)(F)F)cc1`, for which the cytotoxicity call was “inactive”.

For `C[C@@H]1CN([C@H](C)CO)C(=O)c2cccc(NC(=O)Nc3ccc(C(F)(F)F)cc3)c2O[C@@H]1CN(C)C(=O)NC1CCCCC1`, the cytotoxicity call was “active”.

For `C[C@H]1CN([C@@H](C)CO)C(=O)c2cccc(NS(=O)(=O)c3cccs3)c2O[C@@H]1CN(C)S(=O)(=O)c1cn(C)cn1`, the cytotoxicity call was “inactive”.

As to `C[C@H](CO)N1C[C@H](C)[C@@H](CN(C)C(=O)Nc2cccc3ccccc23)Oc2c(NS(=O)(=O)c3cccs3)cccc2C1=O`, the cytotoxicity call was “inactive”.

As for `C[C@@H]1CN([C@H](C)CO)C(=O)c2cc(NC(=O)Nc3ccc(C(F)(F)F)cc3)ccc2O[C@@H]1CN(C)Cc1ccccc1`, the cytotoxicity call was “inactive”.

In the case of `c1ccc(CNc2nn[nH]n2)cc1`, the cytotoxicity call was “inactive”.

For the molecule `C[C@H]1CCCCO[C@H](CN(C)C(=O)Nc2cccc3ccccc23)[C@@H](C)CN([C@@H](C)CO)C(=O)c2cc(N(C)C)ccc2O1`, the cytotoxicity call is “inactive”.

As for `C[C@@H]1CN([C@@H](C)CO)C(=O)c2cc(NC(=O)Cn3cnnn3)ccc2O[C@@H]1CN(C)Cc1ccc(C(F)(F)F)cc1`, the cytotoxicity call was “inactive”.

As for `Cc1cccc(Oc2ccc(NC(=O)C3CCC(C)CC3)cc2)c1` (centres undefined), the cytotoxicity call is “inactive”.

With `C[C@@H]1CN([C@@H](C)CO)C(=O)c2cc(NS(=O)(=O)c3cccs3)ccc2O[C@@H](C)CCCCO[C@H]1CN(C)C(=O)Nc1cccc2ccccc12`, the cytotoxicity call is “inactive”.

On to `CC(C)NC(=O)Nc1ccc2c(c1)CC(=O)N([C@@H](C)CO)C[C@H](C)[C@@H](CN(C)C(=O)NC1CCCCC1)O2`, for which the cytotoxicity call is “inactive”.

For `COc1ccc(CN(C)C[C@H]2OCCCC[C@H](C)Oc3ccc(NC(=O)Nc4ccc(C(F)(F)F)cc4)cc3C(=O)N([C@@H](C)CO)C[C@@H]2C)cc1`, the cytotoxicity call is “active”.

In the case of `Cc1ccc(S(=O)(=O)Nc2ccc3c(c2)C(=O)N([C@@H](C)CO)C[C@@H](C)[C@H](CN(C)CC2CCCCC2)OCCCC[C@H](C)O3)cc1`, the cytotoxicity call was “inactive”.

Take `Cc1ccc(S(=O)(=O)N(C)C[C@H]2Oc3ccc(NC(=O)C4CC4)cc3CC(=O)N([C@@H](C)CO)C[C@H]2C)cc1`: the cytotoxicity call is “inactive”.

`C[C@@H]1CN([C@H](C)CO)C(=O)c2cc(NC(=O)Nc3cccc4ccccc34)ccc2O[C@@H](C)CCCCO[C@@H]1CN(C)S(=O)(=O)c1ccc(F)cc1`: the cytotoxicity call was “inactive”.

For `C[C@H](CO)N1C[C@H](C)[C@@H](CN(C)C(=O)Nc2ccc(F)cc2)OCCCC[C@H](C)Oc2ccc(NC(=O)Cc3ccccc3)cc2C1=O`, the cytotoxicity call was “inactive”.

In the case of `O=C(NCC[C@@H]1CC[C@H](NS(=O)(=O)c2cccc(F)c2)[C@H](CO)O1)C1CC1`, the cytotoxicity call is “inactive”.

`C[C@@H]1CCCCO[C@@H](CN(C)CC2CCCCC2)[C@@H](C)CN([C@@H](C)CO)C(=O)c2cc(NC(=O)Nc3ccc(F)cc3)ccc2O1`: the cytotoxicity call is “inactive”.

Regarding `C[C@H]1CCCCO[C@H](CN(C)Cc2ccc(C(F)(F)F)cc2)[C@@H](C)CN([C@@H](C)CO)C(=O)c2cc(NC(=O)Nc3ccc(C(F)(F)F)cc3)ccc2O1`, the cytotoxicity call was “inactive”.

Turning to `Cc1noc(C)c1NC(=O)Nc1ccc2c(c1)C(=O)N([C@@H](C)CO)C[C@@H](C)[C@@H](CN(C)C(=O)NC(C)C)O2`, the cytotoxicity call was “inactive”.

In the case of `CCN1CCN(Cc2ccc(C(=O)Nc3ccc(C)c(Oc4ccc5c(c4)CC(=O)N5)c3)cc2C(F)(F)F)CC1`, the cytotoxicity call was “active”.

With `COc1ccc(S(=O)(=O)N(C)C[C@@H]2OCc3cn(nn3)CCCC(=O)N([C@H](C)CO)C[C@@H]2C)cc1`, the cytotoxicity call was “inactive”.

As to `CN(C)CCCNC(=O)[C@@H]1[C@@H](CO)[C@@H]2Cn3c(ccc(-c4cccc(C(=O)N(C)C)c4)c3=O)[C@H]1N2`, the cytotoxicity call is “inactive”.

As to `C[C@H](CO)N1C[C@H](C)[C@H](CN(C)CC2CCCCC2)Oc2c(NC(=O)Nc3ccc(C(F)(F)F)cc3)cccc2C1=O`, the cytotoxicity call was “inactive”.

`CC(C)(C)S(=O)N1Cc2cc(C(=O)N[C@@H]3CCN(Cc4ccccc4)C3)nc(-c3cccc(C#CCC4CCCC4)c3)c2[C@H]1CCO` (some centres undefined): the cytotoxicity call was “active”.

The values are drawn from the antibiotic and cytotoxicity screens of Wong et al. (2023).
